The whole screen tested about 320,000 compounds, of which about 9,100 (2.8%) were called active. Inconclusive results (about 3%) are left out. This is one part of a sample in which actives are shown more often than they occur. The call rests on the fitted dose curve; in most records, active means well fitted activation curve with a large enough effect; inconclusive means small, poorly fitted or top-dose-only effect; inactive means no such curve, though single readings can be large or run the other way.
Assay: qHTS Assay for Rab9 Promoter Activators; further: nearly all actives have a fitted effect of over 60% in size
Details: Huh7 Rab9 promoter-luciferase reporter, luminescence, 24 h; series mostly up to 9.22 µM
From the text: NIH Chemical Genomics Center [NCGC] NIH Molecular Libraries Probe Production centers Network [MLPCN] MLPCN Grant: MH089537-01 Assay Submitter (PI): Yiannis A. Ioannou NCGC Assay Overview: Niemann Pick Type C (NPC) is a rare neurodegenerative lipidosis that is characterized by lipid storage in the endosomal/lysosomal system. Treatment modalities for this devastating disease are currently non-existent due to the severe obstacles associated with accessing the central nervous system with proteins or genes (Ioannou, 2000). We have developed a new paradigm, termed "Orphan Receptor Bypass Therapy" (ORByT), to address these disorders. This paradigm posits the existence of endogenous "suppressor" proteins whose expression can dramatically improve LSD pathogenesis. The goal is the identification/discovery of small chemical compounds that can modulate the expression of these proteins and provide a new treatment modality for these devastating disorders. One such protein whose overexpression reverses aspects of the NPC phenotype is Rab9. We have developed and optimized a cell based luciferase reporter assay in 1536 well format for the identification of up-regulators of the Rab9 promoter.
The Rab9 promoter is cloned in front of the luciferase reporter gene, therefore […] promoter activation results in luciferase expression. Frozen stock of the Rab9 promoter transfected Huh7 cells were obtained from the laboratory of Dr. Yiannis Ioannou (The Mount Sinai School of Medicine, New York, NY). Cells were propagated and maintained at NCGC in medium containing RPMI-1640 supplemented with 10% FBS, 2mM L-glutamine, and 50ug/ml penicillin/streptomycin. Cells were harvested in and plated for assays in OP-MEM I reduced-serum medium supplemented with 10% FBS. The Amplite luciferase reporter gene assay kit was purchased from ABD Bioquest and prepared/stored according to manufacturers recommendations. qHTS Assay Setup: 1.Dispensed 5ul of Huh7 cells stably expressing Rab9-luciferase at a density of 1500 cells per well 1536-well plates. 2.Incubate cells at 37C, 5% CO2, and 95% humidity for 2 hours. 3.Transferred 23nl per well of compound in DMSO solution. 4.Incubated at 37C, 5% CO2, and 95% humidity for 24 hours. 5.Dispensed 3ul per well of Amplite reagent(ABD Bioquest) per well. 6.Incubate at ambient for 10 minutes. 7.Read using the luminescence protocol on the ViewLux plate reader (Perkin Elmer).
Potency means the concentration at half of the fitted maximal effect.

Potency, active:
O=C(Nc1ccccc1)c1ccc2c(c1)OCCCO2 562 nM
Cc1ccc(-n2nc3cc(Cl)c(NC(=O)c4ccco4)cc3n2)cc1 3550 nM
Cc1ccc(NC(=O)c2cc(-c3ccccc3O)n[nH]2)cc1C 2820 nM
Nc1c(C(=O)Nc2ccc3c(c2)OCCO3)nnn1Cc1ccccc1 1260 nM
Cc1cc(Cl)ccc1OCc1nc(-c2ccncc2)no1 2820 nM
O=C(CSc1nnc2ccccn12)c1ccccc1 2510 nM
CCOc1ccc(/C(O)=C2\C(=O)C(=O)N(c3ccc(OC)cc3)C2c2ccccc2[N+](=O)[O-])cc1 (configuration not stated) 398 nM
CCc1ccc2oc(-c3ccc(N)cc3)nc2c1 501 nM
Cc1ccc(N/C=C/C(=O)c2ccccc2)cc1C 562 nM
Nc1ccc2nn(-c3ccc(Cl)cc3)nc2c1 224 nM
COc1ccc2nc(SCc3ccccc3)nc(C)c2c1 1410 nM
Cc1ccc(-n2cc3ccc([N+](=O)[O-])cc3n2)cc1 355 nM
Cc1ccc(NC(=O)c2cc3ccccc3o2)cc1 3980 nM

Potency, inactive:
CC(=O)c1sc(NC(=O)C2=NN(c3ccccc3)C(=O)CC2)nc1C
O=C(N/N=C/c1cccc([N+](=O)[O-])c1)C1CC(=O)N(c2ccc(Br)cc2)C1 (configuration not stated)
COc1ccc(-c2noc(CN(C)S(=O)(=O)c3ccc(C)cc3)n2)cc1
COc1cc(SC)ccc1C(=O)N(Cc1ccccc1)c1ccccc1
COc1cccc(C(=O)Nc2ccc(N3CCN(C(=O)c4ccco4)CC3)cc2)c1
Cc1sc2ncnc(SCC(=O)Nc3ccc(CN4CCCC4)cc3)c2c1C
O=C(CSc1nc2ccccc2c(=O)n1CCCO)NC1CC1
COc1ccc2[nH]c(C(=O)Nc3ccccc3Cl)cc2c1
CCOC(=O)CSc1nccc(N(C)C)c1C#N
O=C(Nc1cccc(NC(=O)c2ccccc2[N+](=O)[O-])c1)c1ccccc1Cl
Cc1ccc(CN2CC(C(=O)NNC(=O)Cn3ccc(C(F)(F)F)n3)CC2=O)cc1 (configuration not stated)
CC(C)CNC(=S)Nc1ccc(F)cc1
COc1cc(C(=O)NCC2(c3ccccc3)CCCC2)ccc1OC(C)C
CCC(C)NC(=O)c1ccc(NC(=O)CC2SC(N3CCCCC3)=NC2=O)cc1 (configuration not stated)
O=c1cc(CCl)nc2scc(-c3ccccc3)n12
COc1ccccc1OCCNC(=O)C(CCSC)NC(=O)COc1ccccc1 (configuration not stated)
O=C(Nc1ccc2ccccc2c1)/C(=C\c1ccc2c(c1)OCO2)NC(=O)c1ccco1
CC(C)C(NC(=O)c1c(F)cccc1F)C(=O)NCc1ccncc1 (configuration not stated)
Cc1ccc(C)c(NC(=O)CSc2nc3c(oc4ccccc43)c(=O)n2-c2ccccc2)c1
S=C(NNC(=S)NC1CC2CCC1C2)NC1CC2C=CC1C2 (configuration not stated)
O=C(Nc1cccc(NC(=O)c2cccc(F)c2)c1)c1ccccc1
CCCCCCCC(=O)OC(CN1CCCCCC1)CN1CCCC1=O (configuration not stated)
Cc1ccc(NC(=O)c2cccs2)cc1S(=O)(=O)N(C)C
C[C@@H]1NC(=O)[C@@]2(C)[C@@H](c3ccccc3)[C@H]3COc4ccccc4[C@@H]3N2C1=O
Cc1cccc(C)c1NC(=O)CN(C)C(=O)CCC(=O)c1ccccc1
COc1ccc(C(=O)NCCNc2ccc([N+](=O)[O-])cn2)cc1
CC(C)CN(C(=O)CSc1ncnc2sccc12)C1CCS(=O)(=O)C1 (configuration not stated)
O=C(NCCCc1ccccc1)c1cc(COc2c(F)cccc2F)on1
COc1ccc(CCNC(=O)CSc2nnc(CNC(=O)c3cccs3)o2)cc1OC
COc1ccc(NS(=O)(=O)c2ccc(C)c(C(=O)NCC(c3cccs3)N3CCOCC3)c2)cc1 (configuration not stated)
Cc1cc(C#N)c(SCC(N)=O)nc1-c1ccc(F)cc1
Cc1ccc(C(=O)NNC2=Nc3cc([N+](=O)[O-])ccc3OC2)cc1
COc1ccccc1C(CNC(=O)c1cccc(S(=O)(=O)Nc2ccc(F)cc2)c1)N(C)C (configuration not stated)
O=C(NCc1ccco1)c1cccn2c(=O)c3c4c(sc3nc12)CCCC4
O=C1C=C(c2cccc(Cl)c2)C[C@@H](c2ccc(F)cc2)C1
Cc1ccc(S(=O)(=O)N2CCC(C(=O)NCC3CCCO3)CC2)cc1 (configuration not stated)
CCn1c(=O)c(=O)n(CC)c2cc(N3CCCCC3)c(NC(=O)c3ccc(Cl)cc3)cc21
COc1ccc(CN(Cc2ccco2)S(=O)(=O)c2ccc(S(=O)(=O)N3CCCC3)cc2)cc1
Cc1cc(C(F)(F)F)nc(SCC(=O)Nc2nccs2)n1
Cc1ccc2oc(=O)c3cnn(CC(=O)N(Cc4ccco4)C4CCCCC4)c3c2c1
CCC(=O)c1ccc(OCC(=O)OCC(=O)N2CCc3ccccc3C2)cc1
COc1ccc(C2=NOC(COC(=O)c3ccc4ccccc4n3)C2)cc1 (configuration not stated)
CC1CC2C3CCC4=CC(=O)C=C[C@]4(C)[C@@]3(F)[C@@H](O)C[C@]2(C)[C@@]1(O)C(=O)CO (some centres not stated)
Cc1ccc(NC(=O)CN(C)C(=O)COC(=O)c2nccnc2N)cc1
C=CCNc1nc(Nc2ccc(Cl)cc2)nc(OC)n1
O=C(COC(=O)c1ncc(Cl)c(Cl)c1Cl)NCc1ccccc1
CN(C)C(CNC(=O)c1ccc(OCc2cn3ccccc3n2)cc1)c1ccco1 (configuration not stated)
Cc1cccc(NC(=O)Nc2ccc(OCc3ccccc3)cc2)n1
O=C(c1ccccc1)N1CCN(C(=O)N2CCCCC2)CC1
CC(C)C[C@H](NC(=O)[C@H](O)[C@H](N)Cc1ccccc1)C(=O)O
Nc1c(-c2cccc(Cl)c2)cnn1-c1cccc([N+](=O)[O-])c1
COc1ccc(-c2noc(COc3ccc(Cl)c(C)c3)n2)cc1
COC(=O)c1cc(NS(=O)(=O)c2ccc3c(c2)c(=O)n(C)c(=O)n3C)cc(C(=O)OC)c1
Cc1ccc(C(=O)Nc2c(C#N)c(C)c(C)n2Cc2ccccc2)cc1

From PubChem BioAssay AID485297 (National Center for Advancing Translational Sciences (NCATS), 2010)
